A number with no mark means an inactive call. Activity calls are given as the source filed them. Calls follow the shape of the dose curve; as a rule, active = well fitted curve in the direction sought with a large enough effect in the repeat runs; inconclusive = weak or mixed curves; inactive = flat fitted curve, though single readings scatter.
Test: qHTS assay to test for compound auto fluorescence at 460 nm (blue) in HepG2 cells (AID 720687)
Conditions: autofluorescence 405/460 nm, 1 h; series mostly up to 91.3 µM; fluorescence, % of fluorescent control: at the top concentration
From the text: U.S. Tox21 Program National Center for Advancing Translational Sciences [NCATS] NIH Chemical Genomics Center [NCGC] U.S. Environmental Protection Agency [EPA] National Institutes of Environmental Health Sciences [NIEHS] National Toxicology Program [NTP] U.S. Food and Drug Administration [FDA] Tox21 Assay Overview: Compound auto fluorescence often interferes with screening of the compound library against various biological targets and signaling pathways. Some of these compounds may have fluorophoric properties. Such properties may interfere with the assay outputs resulting in false positives and/or negatives. To decrease such complications and ensure the compound activities are relevant in terms of biological response, the Tox21 10K compound library was screened for auto fluorescence. From the fluorophores used as reporter signals in our screening assays, the auto fluorescence equivalencies of compounds against three fluorophores have been evaluated: Triamterene, Fluorescein and Rose Bengal sodium for blue, green and red fluorescence, respectively. The fluorescence intensities were measured using Excitation/Emission wavelengths at 405/460nm, 485/535nm and 540/590nm for blue, green and red labels, respectively. This assay includes the blue fluorescence data.
Tox21 Assay Protocol Summary: 2,000 HepG2 cells in 5 uL of culture medium (MEM containing 10% FBS) per well were dispensed into black wall/clear bottom 1536-well plates using a Multidrop Combi Dispenser (ThermoFisher Scientific, Waltham, MA). The assay plates were incubated overnight at 37 C to allow cell attachment to the well bottom, followed by the transfer of 23 nL compound or DMSO vehicle by a pintool work station (Kalypsys , San Diego, CA). After the assay plates were incubated for 1 hr at 37 C and 5% CO2, fluorescence intensities in the assay plates were measured by an Envision (PerkinElmer, Shelton, CT) plate reader using three labels for measuring blue, green and red fluorescence at […] 460, 535 and 590 nm respectively.
% is scaled to controls: 0 for no effect and ±100 for the full control effect.

Structure (SMILES)	fluorescence, % of fluorescent control	outcome
Nc1ncnc2c1ncn2[C@@H]1O[C@H](CO)[C@@H](O)[C@H]1O	0.0359% [at 46 µM]	
CC(=O)OCC(=O)[C@@]1(O)CC[C@H]2[C@@H]3CCC4=CC(=O)C=C[C@]4(C)[C@@]3(F)[C@@H](O)C[C@@]21C	-0.158% [at 18.6 µM]	
CCOC(C)OCC		inactive
Cc1c(Nc2ncccc2C(=O)O)cccc1C(F)(F)F	0.0693% [at 18.6 µM]	
Cc1nc2sccn2c(=O)c1CCN1CCC(=C(c2ccc(F)cc2)c2ccc(F)cc2)CC1	-0.0042% [at 46 µM]	
O=C1CCCN1CCO	0.0356%	
CCn1nc(Cc2ccccc2)cc1C1CCN(C[C@H]2C[C@H](N(C)[C@@H](C(=O)O)C(C)C)C[C@@H]2c2cccc(F)c2)CC1	0.0315%	
C=C[Si](OCC)(OCC)OCC	-0.247%	
CCCCCCCCCCCCN1CCOCC1	-0.143%	
CC(C)=CCC/C(C)=C/C=N/O	0.045%	
CCOCCn1c(N2CCCN(C)CC2)nc2ccccc21	0.0815% [at 46 µM]	
CCCN(C1CCN(C(=O)C2CCNCC2)CC1)[C@@H]1CCc2ccc(OC)cc2C1	-0.213%	
Cc1ccc(NC=O)c(C)c1	-0.0075%	
O=C(O)CCc1nc2ccccc2[nH]1	0.173% [at 46 µM]	
CCOc1ccc2c(c1)C(C)CC(C)(C)N2 (stereo not given)	1.5%	
CC(C)(C)c1ccc(CCC=O)cc1	-0.0645%	
C=CC(=O)NC(C)(C)C	0.505%	
CCCC(=O)OCCC(C)C	-0.0831%	
CC(C)=CCC[C@H](C)CCO	0.0027%	
O=c1c2ccccc2oc2ccccc12	0.0031%	

Structure (SMILES)	fluorescence, % of fluorescent control	outcome
CCc1c(C)[nH]c2c1C(=O)C(CN1CCOCC1)CC2 (stereo not given)	0.0012% [at 18.6 µM]	
CCCOC(C)=O	0.0269%	
CO[C@@H]1[C@@H](O[C@@H]2O[C@H](C)[C@@H](O[C@H]3C[C@@](C)(O)[C@@H](O)[C@H](C)O3)[C@H](N(C)C)[C@H]2O)[C@@H](CC=O)C[C@@H](C)[C@@H](O[C@@H]2CC[C@H](N(C)C)[C@@H](C)O2)/C=C/C=C/C[C@@H](C)OC(=O)C[C@H]1OC(C)=O	-0.189% [at 46 µM]	
Nc1ccc(-c2ccc(F)cc2)cc1	0.23%	
O=C(O)c1ccccc1-n1cc(C(=O)O)c(=O)c2cc(Nc3c(F)cc(F)cc3Cl)c(Cl)cc21	0.8%	
C(/C=C/C=C/Nc1ccccc1)=Nc1ccccc1	0.0042%	
CC1=C(C)C(=O)C(CCCCC#CCCCC#CCO)=C(C)C1=O	0.251% [at 46 µM]	
CCC(=O)O[C@@H]1C[C@H]2CC[C@]1(C)C2(C)C	-0.129%	
O=C(O)c1ccc2cc(O)ccc2c1	-0.0684%	
CCCCCCCCNC	0.0503%	
C1CCN(CN2CCCCC2)CC1	0.0014%	
CCC(CC)C(=O)O	-0.0788%	
Cc1ccc(NC(=O)c2ccc(CN3CCN(C)CC3)cc2)cc1Nc1nccc(-c2cccnc2)n1	0.0846% [at 46 µM]	
CC(C(=O)O)c1ccc(/C=C2\CCCCC2=O)cc1 (stereo not given)	0.125% [at 46 µM]	
CCCCC(CC)COCCC#N (stereo not given)	0.0346%	
CCOc1ccc(NC(C)=O)cc1N	0.0063% [at 95.7 µM]	
Cc1cc(N)n(-c2ccccc2)n1	0.0134%	
O=C(OCCCCCOC(=O)c1ccccc1)c1ccccc1	-0.0032%	
COc1ccc(C(=O)c2ccc(C)cc2)c(O)c1		inactive
CC(=O)Nc1ccn(C2COC(COC(=O)c3ccccc3)O2)c(=O)n1 (stereo not given)	-0.0038% [at 46 µM]	
